Source: PubChem BioAssay AID1159580 (chemical genetic matrix, 2015)
The whole screen tested about 5,500 compounds, of which about 2,000 (36%) were called active. Roughly 18% stayed inconclusive and do not appear here. Rule as the data show it: active = normalized growth mostly below about 0.91 (no sharp cut-off); inconclusive = no clear call, values can overlap the other calls; inactive = mostly above about 0.92. The list shows a part of the results.

Assay: chemical genetic growth profiling, strain panel (AID 1159580);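 also: tested at 20 µM; growth read once vehicle control cultures reached saturation at 30 °C; 1 = growth at the plate median or of vehicle wells; lower values mean less growth of the strain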
Conditions: S. cerevisiae deletion strains, growth OD
[1] = locus YAL013W, strain DEP1, stronger effect = lower value
[2] = locus YDR150W, strain NUM1, stronger effect = lower value
[3] = locus YHR030C, strain SLT2, stronger effect = lower value
[4] = locus YJR075W, strain HOC1, stronger effect = lower value
[5] = locus YMR263W, strain SAP30, stronger effect = lower value
[6] = locus YNL153C, strain GIM3, stronger effect = lower value
[7] = locus YNL322C, strain KRE1, stronger effect = lower value
[8] = locus YPL055C, strain LGE1, stronger effect = lower value
[9] = locus YPL241C, strain CIN2, stronger effect = lower value
[10] = locus YHR079C, strain IRE1, stronger effect = lower value
[11] = locus YJL095W, strain BCK1, stronger effect = lower value
[12] = locus YJR066W, strain TOR1, stronger effect = lower value
[13] = locus YLR113W, strain HOG1, stronger effect = lower value
[14] = locus YNL183C, strain NPR1, stronger effect = lower value
[15] = locus YOR231W, strain MKK1, stronger effect = lower value
[16] = locus YPL256C, strain CLN2, stronger effect = lower value
[17] = locus YAL040C, strain CLN3, stronger effect = lower value
[18] = locus YCL061C, strain MRC1 (second series), stronger effect = lower value
[19] = locus YDR363W, strain ESC2, stronger effect = lower value
[20] = locus YER002W, strain NOP16, stronger effect = lower value
[21] = locus YNL197C, strain WHI3, stronger effect = lower value
[22] = locus YNL224C, strain SQS1, stronger effect = lower value
[23] = locus YOR083W, strain WHI5 (second series), stronger effect = lower value

Measured: normalized growth

CC1C(c2ccccc2)OCCN1CN1C(=O)c2ccccc2C1=O (centres undefined)
inactive: [1] 1.02 | locus YBR229C, strain ROT2, stronger effect = lower value 0.985 | locus YDL101C, strain DUN1, stronger effect = lower value 1.01 | locus YDL134C, strain PPH21, stronger effect = lower value 1.01 | [2] 0.99 | locus YEL061C, strain CIN8, stronger effect = lower value 0.98 | locus YGR078C, strain PAC10, stronger effect = lower value 1.01 | [3] 1.02 | locus YHR087W, strain rtc3, stronger effect = lower value 0.993 | locus YJR043C, strain POL32, stronger effect = lower value 1.01 | [4] 0.98 | locus YKL190W, strain CNB1, stronger effect = lower value 0.987 | locus YLR039C, strain RIC1, stronger effect = lower value 1.05 | locus YLR058C, strain SHM2 (second series), stronger effect = lower value 1 | locus YLR085C, strain ARP6, stronger effect = lower value 0.969 | locus YLR262C, strain YPT6, stronger effect = lower value 1.07 | locus YML094W, strain GIM5, stronger effect = lower value 0.975 | locus YMR219W, strain ESC1, stronger effect = lower value 0.996 | [5] 0.991 | [6] 0.992 | locus YNL298W, strain CLA4 (second series), stronger effect = lower value 1 | [7] 0.993 | locus YNR030W, strain Alg12, stronger effect = lower value 1.01 | [8] 0.991 | [9] 0.98 | locus YPR135W, strain CTF4, stronger effect = lower value 1.06

CC(C)(CO)C(O)C(=O)NCCC(=O)NCCSSCCNC(=O)CCNC(=O)C(O)C(C)(C)CO (centres undefined)
inactive: [3] 0.954 | [10] 0.973 | [11] 0.968 | [12] 0.897 | [13] 0.951 | [14] 0.89 | [15] 0.955 | [16] 0.951

CCCCCCCC/C=C\CCCCCCCC(=O)NCCO
inactive: [1] 1.01 | [17] 1.01 | [18] 1 | [2] 1 | [19] 0.974 | [20] 1.02 | [4] 1 | [5] 0.994 | [6] 0.981 | locus YNL175C, strain NOP13, stronger effect = lower value 0.963 | [21] 0.989 | [22] 1 | [7] 0.978 | [23] 0.999

CCCCCCCCCCCCCCCC(=O)NCCO
inactive: [17] 1.02 | [18] 1.01 | [19] 1.02 | [20] 1.01 | [4] 1.01 | locus YMR307W, strain GAS1, stronger effect = lower value 1 | [21] 1.03 | [23] 1.02 | [8] 1.02 | [9] 0.999
active: [22] 0.823

CC(=O)NCCCS(=O)(=O)O
inactive: locus YAL021C, strain ccr4, stronger effect = lower value 0.994 | locus YAL026C, strain drs2, stronger effect = lower value 1.02 | locus YAL030W, strain snc1, stronger effect = lower value 1.01 | locus YBL061C, strain skt5, stronger effect = lower value 1.01 | locus YBR009C, strain hhf1, stronger effect = lower value 1.02 | locus YBR023C, strain chs3, stronger effect = lower value 1.02 | locus YBR171W, strain sec66, stronger effect = lower value 1.03 | locus YBR231C, strain swc5, stronger effect = lower value 1.02 | locus YBR279W, strain paf1, stronger effect = lower value 1.02 | locus YCL011C, strain gbp2, stronger effect = lower value 1.01 | locus YCL016C, strain dcc1, stronger effect = lower value 1.02 | locus YCL061C, strain MRC1, stronger effect = lower value 1.02 | locus YCL069W, strain vba3, stronger effect = lower value 1.01 | locus YCR088W, strain abp1, stronger effect = lower value 1.01 | locus YDL005C, strain med2, stronger effect = lower value 1.01 | locus YDL040C, strain nat1, stronger effect = lower value 1.02 | locus YDR001C, strain nth1, stronger effect = lower value 1.01 | locus YDR069C, strain doa4, stronger effect = lower value 1.01 | locus YDR137W, strain rgp1, stronger effect = lower value 1.03 | locus YDR159W, strain sac3, stronger effect = lower value 1.01 | locus YDR195W, strain ref2 1.02 | locus YDR297W, strain sur2, stronger effect = lower value 1.01 | locus YDR334W, strain swr1, stronger effect = lower value 1.01 | locus YDR335W, strain msn5, stronger effect = lower value 1.01 | locus YDR392W, strain spt3, stronger effect = lower value 0.984 | locus YEL003W, strain gim4, stronger effect = lower value 1.01 | locus YEL037C, strain rad23, stronger effect = lower value 1.01 | locus YEL061C, strain CIN8 (second series), stronger effect = lower value 1 | locus YER015W, strain faa2, stronger effect = lower value 1.01 | locus YER016W, strain bim1, stronger effect = lower value 1.02 | locus YER111C, strain swi4, stronger effect = lower value 1.02 | locus YER155C, strain BEM2 (second series), stronger effect = lower value 1.04 | locus YFR010W, strain ubp6, stronger effect = lower value 1.01 | locus YGL167C, strain pmr1, stronger effect = lower value 1.01 | locus YGL173C, strain kem1, stronger effect = lower value 1.02 | locus YGL227W, strain vid30, stronger effect = lower value 1.02 | locus YGL240W, strain doc1, stronger effect = lower value 1.02 | locus YGL253W, strain hxk2, stronger effect = lower value 1.01 | locus YHR013C, strain ard1, stronger effect = lower value 1.05 | locus YHR027C, strain rpn1, stronger effect = lower value 1.01 | [3] 1.03 | [10] 1.04 | locus YHR142W, strain chs7, stronger effect = lower value 1.01 | locus YJL092W, strain hpr5, stronger effect = lower value 1.01 | locus YJL095W, strain BCK1 (second series), stronger effect = lower value 1.01 | [11] 1.01 | locus YJL115W, strain asf1, stronger effect = lower value 1.01 | locus YJL129C, strain trk1, stronger effect = lower value 1.01 | locus YJL154C, strain vps35, stronger effect = lower value 1.01 | locus YJL164C, strain tpk1, stronger effect = lower value 1 | locus YJL166W, strain qcr8, stronger effect = lower value 1.02 | locus YJL187C, strain SWE1, stronger effect = lower value 1.01 | [12] 0.989 | locus YKL160W, strain elf1, stronger effect = lower value 1.02 | locus YKR026C, strain gcn3, stronger effect = lower value 0.993 | locus YKR091W, strain srl3, stronger effect = lower value 1.02 | locus YLL001W, strain dnm1, stronger effect = lower value 1.02 | locus YLL026W, stronger effect = lower value 1.02 | locus YLL041C, strain sdh2, stronger effect = lower value 1.01 | locus YLR027C, strain aat2, stronger effect = lower value 1.02 | [13] 0.97 | locus YLR221C, strain rsa3, stronger effect = lower value 1.01 | locus YLR258W, strain gsy2, stronger effect = lower value 1.01 | locus YLR262C, strain YPT6 (second series), stronger effect = lower value 1.02 | locus YLR320W, strain mms22, stronger effect = lower value 1.01 | locus YLR342W, strain FKS1, stronger effect = lower value 1.01 | locus YLR357W, strain rsc2, stronger effect = lower value 1.06 | locus YLR370C, strain arc18, stronger effect = lower value 1.01 | locus YLR384C, strain iki3, stronger effect = lower value 1.02 | locus YML120C, strain ndi1, stronger effect = lower value 1.01 | locus YMR058W, strain fet3, stronger effect = lower value 1.02 | locus YMR125W, strain sto1, stronger effect = lower value 1.03 | locus YMR129W, stronger effect = lower value 1 | locus YMR205C, strain PFK2, stronger effect = lower value 1.03 | locus YMR231W, strain pep5, stronger effect = lower value 1.01 | locus YNL071W, strain lat1, stronger effect = lower value 1.02 | [14] 1 | locus YNL209W, strain ssb2, stronger effect = lower value 1.01 | locus YNL248C, strain rpa49, stronger effect = lower value 1.01 | locus YNL322C, strain KRE1 (second series), stronger effect = lower value 1.01 | locus YNR049C, strain mso1, stronger effect = lower value 1.02 | locus YOR001W, strain rrp6, stronger effect = lower value 1.01 | locus YOR070C, strain gyp1, stronger effect = lower value 1.01 | locus YOR080W, strain dia2, stronger effect = lower value 1.01 | locus YOR083W, strain WHI5, stronger effect = lower value 0.998 | locus YOR106W, strain vam3, stronger effect = lower value 1.01 | [15] 1.02 | locus YOR265W, strain rbl2, stronger effect = lower value 1.01 | locus YOR270C, strain vph1, stronger effect = lower value 1.04 | locus YOR290C, strain snf2, stronger effect = lower value 1.01 | locus YPL051W, strain arl3, stronger effect = lower value 1.01 | locus YPL078C, strain atp4, stronger effect = lower value 1.02 | locus YPL106C, strain sse1, stronger effect = lower value 1.02 | locus YPL240C, strain hsp82, stronger effect = lower value 1.01 | [16] 1.02
